This is part of a sample that, as a whole, favours compounds with a hit. Of some 83,000 tested, about 20% had one in any assay.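 How to read the values: 0–100, growth inhibition (40 = 60% inhibited); 0, no net growth; -100 to 0, cell death (-40 = 40% of starting cells died; -100 = all dead).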 The source made the active and inactive calls. How the source made its calls: active means growth percent below 10; inactive means the rest.
What was measured:
Test in all cases: NCI-60 one-dose screen, 48 h (100 = growth as untreated, 0 = no growth, -100 = all killed)
SR leukemia = details: 10 µM unless noted
RPMI-8226 leukemia = details: 10 µM unless noted
OVCAR-8 ovarian = details: 10 µM unless noted
OVCAR-5 ovarian = details: 10 µM unless noted
OVCAR-4 ovarian = details: 10 µM unless noted
SK-OV-3 ovarian = details: 10 µM unless noted
IGROV1 ovarian = details: 10 µM unless noted
OVCAR-3 ovarian = details: 10 µM unless noted
HS 578T breast = details: 10 µM
NCI/ADR-RES ovarian = details: 10 µM unless noted
T-47D breast = details: 10 µM unless noted
BT-549 breast = details: 10 µM unless noted
MDA-MB-435 melanoma = details: 10 µM unless noted
SW-620 colon = details: 10 µM unless noted
MCF7 breast = details: 10 µM unless noted
HCT-116 colon = details: 10 µM unless noted
HCC-2998 colon = details: 10 µM unless noted
KM12 colon = details: 10 µM unless noted

Measured: growth

O=C(Nc1ccc2[nH]c3ccccc3c2c1)c1ccccc1Cl
inactive: SR leukemia 17.6% | RPMI-8226 leukemia 67.5% | OVCAR-8 ovarian 72.4% | OVCAR-5 ovarian 82.4% | OVCAR-4 ovarian 101% | SK-OV-3 ovarian 50.5% | IGROV1 ovarian 50.1% | OVCAR-3 ovarian 50.9% | HS 578T breast 70.6% | NCI/ADR-RES ovarian 18.8% | T-47D breast 43.7% | BT-549 breast 61.2% | SW-620 colon 28.2% | MCF7 breast 21.8% | HCT-116 colon 25.4% | HCC-2998 colon 64.3% | KM12 colon 24.4%
active: MDA-MB-435 melanoma -53.1%

COc1cccc(Cn2c(-c3nonc3NC(C)=O)nc3ccccc32)c1
inactive: SR leukemia 16.3% | RPMI-8226 leukemia 28.4% | OVCAR-8 ovarian 50.9% | OVCAR-5 ovarian 39.2% | OVCAR-4 ovarian 79.9% | SK-OV-3 ovarian 16.9% | IGROV1 ovarian 56.8% | OVCAR-3 ovarian 69.5% | HS 578T breast 23.6% | NCI/ADR-RES ovarian 30.3% | T-47D breast 42.3% | BT-549 breast 41.6% | SW-620 colon 28.7% | MCF7 breast 47.4% | HCT-116 colon 42.7% | HCC-2998 colon 49.3% | KM12 colon 30.4%
active: MDA-MB-435 melanoma -35%

C/C(=N\NC(=S)N1CCCCC1)c1ccccn1
inactive: OVCAR-8 ovarian 16% | OVCAR-5 ovarian 29.3% | SK-OV-3 ovarian 27.6% | IGROV1 ovarian 11.2% | HS 578T breast 16.8% | NCI/ADR-RES ovarian 15.2% | T-47D breast 17.9% | BT-549 breast 29.4% | MDA-MB-435 melanoma 14.6% | SW-620 colon 21.9% | MCF7 breast 12.8% | HCT-116 colon 13.3% | HCC-2998 colon 34.8% | KM12 colon 13%
active: SR leukemia -7.37% | RPMI-8226 leukemia -19.4% | OVCAR-4 ovarian -30.6% | OVCAR-3 ovarian -12.9%

OC(c1cc(-c2ccc(C(F)(F)F)cc2)nc(-c2ccc(C(F)(F)F)cc2)c1)C1CCCCN1 (stereo not drawn)
active: SR leukemia -64.8% | RPMI-8226 leukemia -48.4% | OVCAR-8 ovarian -64.5% | OVCAR-5 ovarian -77% | OVCAR-4 ovarian -92% | SK-OV-3 ovarian -74.3% | IGROV1 ovarian -65.2% | OVCAR-3 ovarian -90.4% | HS 578T breast -55.5% | NCI/ADR-RES ovarian -68.6% | T-47D breast -67.9% | BT-549 breast -79% | MDA-MB-435 melanoma -58.3% | SW-620 colon -70.5% | MCF7 breast -80.8% | HCT-116 colon -77.3% | HCC-2998 colon -70.8% | KM12 colon -87.7%

NC(N)=N/N=C/c1ccccc1
inactive: SR leukemia 96% | RPMI-8226 leukemia 89.1% | OVCAR-8 ovarian 99.5% | OVCAR-5 ovarian 93.2% | OVCAR-4 ovarian 101% | SK-OV-3 ovarian 101% | IGROV1 ovarian 108% | OVCAR-3 ovarian 99.5% | HS 578T breast 101% | NCI/ADR-RES ovarian 104% | T-47D breast 94% | BT-549 breast 102% | MDA-MB-435 melanoma 93.6% | SW-620 colon 104% | MCF7 breast 93% | HCT-116 colon 92.8% | HCC-2998 colon 98.1% | KM12 colon 103%

Cc1n(Cc2ccc3ccccc3n2)cc[n+]1Cc1ccc2ccccc2n1
inactive: SR leukemia 48.8% | RPMI-8226 leukemia 24.6% | OVCAR-8 ovarian 97.9% | OVCAR-5 ovarian 83.4% | OVCAR-4 ovarian 24.1% | SK-OV-3 ovarian 91.1% | IGROV1 ovarian 64.4% | OVCAR-3 ovarian 54.8% | HS 578T breast 92.1% | NCI/ADR-RES ovarian 98.7% | T-47D breast 27.2% | BT-549 breast 72.8% | MDA-MB-435 melanoma 63% | SW-620 colon 90.4% | MCF7 breast 61.5% | HCT-116 colon 83.3% | HCC-2998 colon 62.8% | KM12 colon 50.6%

COc1cc(/C=C/C(=O)c2c(C)nc3ccccc3c2C)ccc1OCCCOc1cc2c(cc1OC)C(=O)N1CCC[C@H]1C=N2
active: SR leukemia -34.3% | RPMI-8226 leukemia -22.6% | OVCAR-5 ovarian -23.1% | OVCAR-4 ovarian -10.9% | SK-OV-3 ovarian -9.97% | IGROV1 ovarian -61.7% | OVCAR-3 ovarian -86.9% | HS 578T breast -2.33% | T-47D breast -38.8% | BT-549 breast -94.2% | MDA-MB-435 melanoma -60.8% | SW-620 colon -67.6% | MCF7 breast -51.3% | HCT-116 colon -35.8% | HCC-2998 colon -69.3% | KM12 colon -54.2%
inactive: OVCAR-8 ovarian 12.3% | NCI/ADR-RES ovarian 13.9%

CN1CCN(Cc2ccc(NC(=O)c3cnc(F)c(C#Cc4cnc(N)c5ncccc45)c3)cc2C(F)(F)F)CC1
inactive: SR leukemia 13.4% | RPMI-8226 leukemia 18.2% | OVCAR-8 ovarian 29.6% | OVCAR-5 ovarian 37.2% | OVCAR-4 ovarian 16.6% | IGROV1 ovarian 13.9% | OVCAR-3 ovarian 46.2% | NCI/ADR-RES ovarian 29.9% | T-47D breast 30.3% | BT-549 breast 41.9% | MDA-MB-435 melanoma 10.2% | MCF7 breast 42.6% | HCC-2998 colon 40.7% | KM12 colon 11.2%
active: SK-OV-3 ovarian 3.65% | HS 578T breast -10.1% | SW-620 colon 8.66% | HCT-116 colon 7.2%

O=Cc1ccc2nc(C(Cl)(Cl)Cl)ccc2c1
inactive: SR leukemia 93.2% | RPMI-8226 leukemia 93.7% | OVCAR-8 ovarian 107% | OVCAR-5 ovarian 108% | OVCAR-4 ovarian 110% | SK-OV-3 ovarian 90.5% | IGROV1 ovarian 93.1% | OVCAR-3 ovarian 103% | HS 578T breast 102% | NCI/ADR-RES ovarian 105% | T-47D breast 97.6% | BT-549 breast 95.9% | MDA-MB-435 melanoma 99.6% | SW-620 colon 98.3% | MCF7 breast 82.5% | HCC-2998 colon 109% | KM12 colon 100%

O=C(O)/C=C(\c1nc2ccc([N+](=O)[O-])cc2[nH]1)c1cc(Cl)ccc1O
inactive: SR leukemia 29.6% | OVCAR-8 ovarian 24.5% | OVCAR-5 ovarian 87.1% | SK-OV-3 ovarian 29.9% | IGROV1 ovarian 25.7% | HS 578T breast 45.9% | NCI/ADR-RES ovarian 17.7% | MDA-MB-435 melanoma 20.5% | SW-620 colon 28.6% | MCF7 breast 13.4% | HCC-2998 colon 27.8% | KM12 colon 21.3%
active: RPMI-8226 leukemia -15.7% | OVCAR-4 ovarian 8.51% | OVCAR-3 ovarian -16% | T-47D breast 5.42% | BT-549 breast 8.6% | HCT-116 colon 8.05%

CC(C)[C@H](CN)NC[C@H](C)NS(=O)(=O)c1ccc(C(C)(C)C)cc1
inactive: SR leukemia 110% | RPMI-8226 leukemia 90.4% | OVCAR-8 ovarian 97.5% | OVCAR-5 ovarian 106% | OVCAR-4 ovarian 87.5% | SK-OV-3 ovarian 105% | IGROV1 ovarian 97% | OVCAR-3 ovarian 103% | HS 578T breast 87.9% | NCI/ADR-RES ovarian 104% | T-47D breast 80.5% | BT-549 breast 81.2% | MDA-MB-435 melanoma 99.7% | SW-620 colon 94.2% | MCF7 breast 90.2% | HCT-116 colon 86.2% | KM12 colon 101%

CNCc1cccc2c1OCCOCCOCCC(C)S(=O)(=O)c1ccc(cc1)-c1cnc(N)c(n1)C(=O)N2 (stereo not drawn)
inactive: RPMI-8226 leukemia 54.8% | OVCAR-5 ovarian 115% | OVCAR-4 ovarian 75.5% | SK-OV-3 ovarian 23.2% | IGROV1 ovarian 28.2% | OVCAR-3 ovarian 25.7% | NCI/ADR-RES ovarian 91.6% | T-47D breast 32.8% | BT-549 breast 43.9% | MDA-MB-435 melanoma 42.8% | SW-620 colon 27.6% | MCF7 breast 37.9% | KM12 colon 47.5%
active: SR leukemia -19.2% | OVCAR-8 ovarian 2.48% | HS 578T breast 0.126% | HCT-116 colon -2.15%

COC(=O)CNS(=O)(=O)c1ccc2c(c1)Cc1cc(S(=O)(=O)NCC(=O)OC)ccc1-2
inactive: SR leukemia 102% | RPMI-8226 leukemia 103% | OVCAR-8 ovarian 97.3% | OVCAR-5 ovarian 103% | OVCAR-4 ovarian 102% | SK-OV-3 ovarian 97.7% | IGROV1 ovarian 96.5% | OVCAR-3 ovarian 102% | HS 578T breast 95.7% | NCI/ADR-RES ovarian 105% | T-47D breast 99.5% | BT-549 breast 100% | MDA-MB-435 melanoma 103% | SW-620 colon 102% | MCF7 breast 95.5% | HCT-116 colon 109% | KM12 colon 109%

CC1=NOCC(=O)N1
inactive: SR leukemia 97.5% | RPMI-8226 leukemia 99.9% | OVCAR-8 ovarian 107% | OVCAR-5 ovarian 95.3% | OVCAR-4 ovarian 95.4% | SK-OV-3 ovarian 103% | IGROV1 ovarian 104% | OVCAR-3 ovarian 108% | HS 578T breast 117% | NCI/ADR-RES ovarian 110% | T-47D breast 99.1% | BT-549 breast 104% | MDA-MB-435 melanoma 100% | SW-620 colon 103% | MCF7 breast 98.6% | HCT-116 colon 98.5% | KM12 colon 107%

Fc1ccc2nc(-c3ccc(-c4noc(-c5ccc(Cl)cc5)n4)cc3)[nH]c2c1
inactive: SR leukemia 95.6% | RPMI-8226 leukemia 106% | OVCAR-8 ovarian 108% | OVCAR-5 ovarian 113% | OVCAR-4 ovarian 114% | SK-OV-3 ovarian 113% | IGROV1 ovarian 115% | OVCAR-3 ovarian 105% | HS 578T breast 108% | NCI/ADR-RES ovarian 100% | T-47D breast 92.9% | BT-549 breast 93.9% | MDA-MB-435 melanoma 105% | SW-620 colon 107% | MCF7 breast 105% | HCT-116 colon 95.6% | HCC-2998 colon 106% | KM12 colon 93.1%

COc1cc(NC(C)CCCN)c2ncccc2c1Oc1ccc(Cl)cc1 (stereo not drawn)
inactive: SR leukemia 53.2% | RPMI-8226 leukemia 63% | OVCAR-8 ovarian 84.8% | OVCAR-5 ovarian 84.6% | OVCAR-4 ovarian 56.3% | SK-OV-3 ovarian 98.6% | IGROV1 ovarian 64.6% | OVCAR-3 ovarian 60% | HS 578T breast 70% | NCI/ADR-RES ovarian 77.3% | T-47D breast 76.8% | BT-549 breast 86.2% | MDA-MB-435 melanoma 90.7% | SW-620 colon 73.5% | MCF7 breast 71.3% | HCT-116 colon 58.3% | HCC-2998 colon 49.8% | KM12 colon 69.2%
